VCAM1 TNFa inh = reduces TNF alpha induced VCAM1 expression in HUVEC; HUVEC TNFa-induced VCAM-1 immunofluorescence, high-content imaging; inhibition, % at 2 µM; 95,000 tested, 0.48% active; AID 802;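 active means inhibition above the batch mean plus 3 SD, with images confirmed as a hit by eye, cut at about 37% in these data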
IL1B NFkB pot = enhances IL-1B driven NFkB nuclear translocation. HUVEC IL-1B NFkB p65 nuclear translocation imaging. activation, % at 2 µM. 94,000 tested, 0.3% active;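 active means activation above 40%, about the mean plus 3 SD, also judged a hit on visual image review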;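 further: percent activation is computed from the nuclear over cytoplasmic p65 intensity ratio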
NFkB transloc inh = blocks IL-1B driven NFkB nuclear translocation in HUVEC cells; 94,000 tested, 0.43% active; inhibition, % at 2 µM; AID 796; HUVEC IL-1B NFkB p65 nuclear translocation imaging;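 active means inhibition above about 30% together with a positive call from visual inspection of the well image, limit read from the data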;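 further: nuclear over cytoplasmic p65 intensity ratio measured by imaging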
IL1B cytotox = toxic to HUVEC cells under IL-1B stimulation; HUVEC cell count loss, Hoechst imaging, IL-1B stimulated; cell count reduction, % at 2 µM; 94,000 tested, 0.41% active;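 active means cell count reduction more than 3 SD above the screen-wide mean, cut at about 70% in these data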
TNFa cytotox = HUVEC cytotoxicity counter-screen, TNF alpha stimulated | cell count reduction, % at 2 µM | HUVEC TNFalpha-stimulated, Hoechst cell count, imaging | AID 848 | 93,000 tested, 0.17% active;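 active means cell count reduction exceeding the screen mean by over 5 SD, scaled to untreated wells per plate, cut at about 78% in these data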;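 further: cells counted after 24 h of TNF alpha exposure following the 1 h pretreatment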
E-sel TNF inh = blocks E-selectin expression induced by TNF alpha | AID 1246 | inhibition, % at 2 µM | HUVEC TNFa-induced E-selectin immunofluorescence, high content | 120,000 tested, 0.71% active;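 active means inhibition above the batch mean plus 3 SD, and confirmed as a hit on visual image review, cut at about 43% in these data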
Of the large screens only hits and unclear results are named; the others gave an inactive call. Only some compounds are listed: those with a hit (about 1.6% of all), similar ones and a draw of the others.

NC1=NC(=O)CC(C(=O)NCCc2ccccc2)S1 (centres undefined)	NFkB transloc inh 47
N#CCCn1nc(-c2ccc([N+](=O)[O-])cc2)cc1Nc1ccccc1NC(=O)C(F)(F)F	none (no result: VCAM1 TNFa inh, IL1B NFkB pot, NFkB transloc inh, IL1B cytotox, TNFa cytotox)
COc1ccccc1NC(=S)N(Cc1ccco1)Cc1cc2cccc(C)c2[nH]c1=O	E-sel TNF inh 61 (no result: VCAM1 TNFa inh, IL1B NFkB pot, NFkB transloc inh, IL1B cytotox, TNFa cytotox)
O=C(NCc1nc(-c2ccccc2)no1)c1ccc2c(c1)OCO2	E-sel TNF inh 100
CC1CCN(S(=O)(=O)c2ccc(NC(=O)CSc3ncccc3C(=O)O)cc2)CC1	E-sel TNF inh 62 (no result: VCAM1 TNFa inh, IL1B NFkB pot, NFkB transloc inh, IL1B cytotox, TNFa cytotox)
COc1ccc(CNC(=O)C2CCCN(S(=O)(=O)c3cc(C)ccc3OC)C2)cc1 (centres undefined)	NFkB transloc inh 64
COc1ccc([N+](=O)[O-])cc1C1NN=C(c2ccccc2O)S1 (centres undefined)	NFkB transloc inh 33.0
COc1ccc(OCCN2C(=O)NC3(CCc4ccccc4C3)C2=O)cc1 (centres undefined)	none (no result: VCAM1 TNFa inh, IL1B NFkB pot, NFkB transloc inh, IL1B cytotox, TNFa cytotox)
Cc1cccc(C)c1NC(=O)CNc1ncnc2sc(C)c(C)c12	none (no result: VCAM1 TNFa inh, IL1B NFkB pot, NFkB transloc inh, IL1B cytotox, TNFa cytotox)
COC(=O)c1cnc(SCc2ccc(C)cc2)n1C	E-sel TNF inh 69.0 (no result: VCAM1 TNFa inh, IL1B NFkB pot, NFkB transloc inh, IL1B cytotox, TNFa cytotox)
COc1cc(NC(=O)Cn2nc(C(F)(F)F)c3c2CCCC3)cc(OC)c1OC	IL1B cytotox 71
O=C(O)c1ccc(NC(CSCc2ccccc2F)C(=O)O)c([N+](=O)[O-])c1 (centres undefined)	none (no result: VCAM1 TNFa inh, IL1B NFkB pot, NFkB transloc inh, IL1B cytotox, TNFa cytotox)
COc1ccc(N(C(=O)c2cnccn2)C(C(=O)NC2CCCCC2)c2ccc(O)cc2)cc1 (centres undefined)	none (no result: VCAM1 TNFa inh, IL1B NFkB pot, NFkB transloc inh, IL1B cytotox, TNFa cytotox)
CCN(c1ccccc1)S(=O)(=O)c1ccc(C(=O)NCC(c2cccs2)N(C)C)cc1 (centres undefined)	none (no result: VCAM1 TNFa inh, IL1B NFkB pot, NFkB transloc inh, IL1B cytotox, TNFa cytotox)
CCc1ccc(/C=C/C(=O)c2ccc(S(=O)(=O)N(C)C)cc2)cc1	none (no result: VCAM1 TNFa inh, IL1B NFkB pot, NFkB transloc inh, IL1B cytotox, TNFa cytotox)
CCS(=O)(=O)NCC(c1ccco1)N1CCN(c2ccccc2)CC1 (centres undefined)	E-sel TNF inh 70 (no result: VCAM1 TNFa inh, IL1B NFkB pot, NFkB transloc inh, IL1B cytotox, TNFa cytotox)
O=C(Nc1ccccc1)C1=C(c2ccccc2)S(=O)(=O)CCS1(=O)=O	E-sel TNF inh 100 (no result: VCAM1 TNFa inh, IL1B NFkB pot, NFkB transloc inh, IL1B cytotox, TNFa cytotox)
Cc1noc(NS(=O)(=O)c2ccc(NC(=O)CSc3ncccn3)cc2)c1C	IL1B NFkB pot inconclusive (no result: E-sel TNF inh)
Cn1c(NCc2c[nH]c3ccccc23)nc2ccccc21	VCAM1 TNFa inh 58
CCC(=O)NCC(c1ccco1)N1CCN(c2ccc(OC)cc2)CC1 (centres undefined)	none (no result: VCAM1 TNFa inh, IL1B NFkB pot, NFkB transloc inh, IL1B cytotox, TNFa cytotox)
Cn1c(=O)cc(NCCc2ccccc2)[nH]c1=O	none
COc1ccccc1C(=O)N(CCC1CCCN1C)c1nc2ccccc2s1 (centres undefined)	none (no result: VCAM1 TNFa inh, IL1B NFkB pot, NFkB transloc inh, IL1B cytotox, TNFa cytotox)
S=C(Nc1cccc2ccccc12)N1CCN(c2ncccn2)CC1	none
CC(=O)c1ccc(NC(=S)NNC(=O)c2ccncc2)cc1	none (no result: VCAM1 TNFa inh, IL1B NFkB pot, NFkB transloc inh, IL1B cytotox, TNFa cytotox)
CC(c1ccco1)N(C(=O)c1ccc(Cl)s1)c1ccccn1 (centres undefined)	none (no result: E-sel TNF inh)
CCOC(=O)c1sc(NC(=O)CSc2nc3c(cc2C#N)CCCCCC3)c(C#N)c1C	none
Cc1cc(C)nc(SCC(=O)Nc2ccc(S(=O)(=O)Nc3onc(C)c3C)cc2)n1	none
CC(C)Oc1ccccc1C1CC(=O)Nc2cc3c(cc21)OCCO3 (centres undefined)	VCAM1 TNFa inh 86
CCN1CCN(C(c2ccc(F)cc2)c2nnnn2Cc2cccs2)CC1 (centres undefined)	none (no result: VCAM1 TNFa inh, IL1B NFkB pot, NFkB transloc inh, IL1B cytotox, TNFa cytotox)
Cc1ccnc(N2C(=O)C3C4CC(C(Br)C4Br)C3C2=O)c1 (centres undefined)	E-sel TNF inh 54
O=C(Nc1ccon1)c1cc(-c2ccccc2)nc2ccccc12	NFkB transloc inh 72, IL1B cytotox 94
O=C(CC12CC3CC(CC(C3)C1)C2)NC(=S)NCc1ccccc1	none (no result: VCAM1 TNFa inh, IL1B NFkB pot, NFkB transloc inh, IL1B cytotox, TNFa cytotox)
Oc1ccc2n[nH]nc2c1	none (no result: VCAM1 TNFa inh, IL1B NFkB pot, NFkB transloc inh, IL1B cytotox, TNFa cytotox)
COc1ccc(C2=NCCn3cccc32)c(OC)c1	none (no result: VCAM1 TNFa inh, IL1B NFkB pot, NFkB transloc inh, IL1B cytotox, TNFa cytotox)
CSC(=O)CC(=O)NC(=O)c1ccccc1	IL1B cytotox 89
CCn1c2ccc(/C(C)=N\O)cc2c2cc(/C(C)=N\O)ccc21	E-sel TNF inh 100
COC(=O)c1ccc(S(=O)(=O)N2C3CCC2CC(NC(=O)C2CC2)C3)cc1 (centres undefined)	IL1B cytotox 84.5
CC(C)Oc1ccccc1C1CC(=O)Nc2cc3c(cc21)OCO3 (centres undefined)	VCAM1 TNFa inh 85 (no result: E-sel TNF inh)
CCOc1ccc(S(=O)(=O)Nc2cc(OC)ccc2OC)cc1	VCAM1 TNFa inh 59 (no result: E-sel TNF inh)
CCCSc1cc(=O)n(-c2ccc(F)cc2)nc1C(=O)OCC	none (no result: VCAM1 TNFa inh, IL1B NFkB pot, NFkB transloc inh, IL1B cytotox, TNFa cytotox)
